Laboratory results: PubChem BioAssay (NCATS)
Where “and” joins values, the source holds several entries; their conditions need not be identical. Equal entries are not always repeated. Results filed as inconclusive are left out. Entries that show only a call come without a potency. Calls of active or inactive are those of the source. The call rests on the fitted dose curve; in most records, active means well fitted cell-killing curve with a large enough effect; inconclusive means small, poorly fitted or top-dose-only effect, or effect the other way; inactive means no such curve, though single readings can be large or run the other way.

Assay: Viability qHTS for spleen associated tyrosine kinase inhibitor (SYKi) naive MV4-11 cells (AID 1963823); further: nearly all actives have a fitted effect of over 40% in size
Details: MV4-11 AML viability, CellTiter-Glo luminescence, 72 h; series mostly up to 45 µM
Method in brief: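 Read-out: CellTiter-Glo luminescence. Exposure: 72 hr, 37 C, 5% CO2, 95% humidity. Cells: MV4-11 without SYK inhibitor history, 500/well, qHTS format.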
Potency means the concentration at half of the fitted maximal effect.

Row | SMILES | Potency
1 | COc1cc(CCCO)ccc1O[C@@H]1O[C@H](CO)[C@@H](O)[C@H](O)[C@H]1O | inactive
2 | C/C=C/C=C/C=C/C(=O)OC1C=C2C(O)OC(=O)[C@]2(O)[C@@]2(C)CCCC(C)(C)[C@H]12 (stereo partly drawn) | 6.32 µM (active)
3 | COc1cc(C(CO)CO[C@@H]2O[C@H](CO)[C@@H](O)[C@H](O)[C@H]2O)ccc1O (stereo partly drawn) | inactive
4 | CCn1c(=O)c2cc(C(N)=O)c(N)nc2n(C2CC2)c1=O | inactive
5 | COc1cc(/C=C/C(=O)O[C@H]2[C@H](O)[C@@H](CO)O[C@@]2(CO)O[C@H]2O[C@H](CO)[C@@H](O)[C@H](O)[C@H]2O)ccc1O | inactive
6 | O=C(O)[C@H](Cc1ccccc1)Oc1ccc(-c2ccccc2)cc1 | inactive
7 | C=C1CCC[C@]2(C)CC[C@@H](C(=C)C(=O)O)[C@H](O)[C@@H]12 | inactive
8 | COc1cc(Nc2cnc(C#N)c(O[C@H](C)CN(C)C)n2)ncc1-c1cnn(C)c1 | 0.934 µM (active)
9 | COc1cc(O[C@@H]2O[C@H](CO[C@H]3OC[C@](O)(CO)[C@H]3O)[C@@H](O)[C@H](O)[C@H]2O)cc(OC)c1O | inactive
10 | C=CC(=O)N1CCCN(c2cc(NCCC(=O)O)nc(-c3ccccn3)n2)CC1 | inactive
11 | CCN(CC)CCOc1ccc(/C(=C(\Cl)c2ccccc2)c2ccccc2)cc1 | 9.44 µM (active) and 8.2 µM (active)
12 | Nc1c(S(=O)(=O)c2ccccc2)c2nc3ccccc3nc2n1-c1ccc(F)cc1 | inactive
13 | CC1=CCC[C@@H]2[C@@](C)(CCc3ccoc3)[C@H](C(=O)O)CC[C@@]12C | 2.86 µM (active)
